# Bioassay records (PubChem)
# The list is not random: actives were taken first. Their share in the collection is about 8.1%.
# MITF inhib – inhibitors of MITF, primary screen, MITF inhibitor project, cell-based, luminescence; 37,000 tested, 0.28% active; inhibition, % (test concentration not listed); TRPM1 promoter luciferase, 24 h; in the data active = inhibition above about 85%; inconclusive = no clear call, values can overlap the other calls; inactive = below about 68%;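 note: human melanocyte line stably carrying TRPM1 promoter luciferase reporter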
# Hedgehog inh – Hedgehog pathway signaling inhibitors, primary screen, luminescence, Shh-LIGHT2 cells, Gli-luciferase; Shh-LIGHT2 Gli-luciferase reporter, 30 h; inhibition, % (no concentration beside the values); 22,000 tested, 2.1% active;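 active = mean inhibition across valid replicates above about 65%, limit read from the data; inconclusive = mean under the limit, yet half or more replicates past it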;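 note: pathway switched on by Shh-conditioned medium diluted 1 in 25 in low serum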
# PD-1 reversal – activators reversing PD-1 mediated T-cell inhibition, primary screen, luminescence, primary human CD4 T cells, PD-L1 beads; AID 2316, 2010; activation, % (test concentration not listed); 29,000 tested, under 10 active; CellTiter-Glo 96 h; call rule not given here;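 note: 0% = median vehicle wells and 100% = positive control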
# NOMO-1 viab – NOMO-1 AML cell viability reduction, primary screen, STK33 inhibitor project, CellTiter-Glo luminescence; NOMO-1 AML viability, 72 h; inhibition, % (no concentration beside the values); 37,000 tested, 7.5% active; in the data active = inhibition above about 80%; inconclusive = no clear call, values can overlap the other calls
# Active calls of the source: *; u = inconclusive; x = not tested or not shown; ! = repeats disagree.
SMILES,MITF inhib,Hedgehog inh,PD-1 reversal,NOMO-1 viab
COc1ccc(NC(=O)Nc2cccc3c2O[C@@H](CN(C)Cc2ccc(Cl)c(Cl)c2)[C@H](C)CN([C@@H](C)CO)C3=O)cc1,64.5,-38.7,-5.9,111.1*
CN1C(N)=NC(=O)/C1=C/c1cccnc1,4.8,-5.0,0.1,34.3
CC1(C)CC(=O)c2c(SCC(=O)NN)sc(C#N)c2C1,1.9,14.3,0.9,8.1
CC(C)C(NS(=O)(=O)c1c(Cl)cccc1Cl)C(=O)O (centres undefined),-10.8,x,1.8,-7.3
CC1(C)C=Cc2c(c(CCO)c3occ(-c4ccc(O)c(O)c4)c(=O)c3c2O)O1,-31.7,27.7,-0.4,39.6
CCn1c(SCC(=O)Nc2cccc3ccccc23)nnc1-c1ccc(Cl)c(Cl)c1,0.7,x,x,10.3
C[C@@H]1CN([C@H](C)CO)C(=O)Cc2cc(NC(=O)NC3CCCCC3)ccc2O[C@@H]1CN(C)S(=O)(=O)c1ccc(Cl)cc1,20.4,-19.0,-1.3,21.7
O=C(CSc1nnnn1-c1ccc(F)cc1F)Nc1ccc2c(c1)OCCO2,-84.4,x,0.1,5.2
C[C@H](CO)N1C[C@H](C)[C@H](CN(C)S(=O)(=O)c2ccccc2)Oc2c(NC(=O)Nc3ccc(F)cc3)cccc2C1=O,8.7,70.5*,x,27.3
CC(C)c1ccccc1Oc1coc2cc(OCC(=O)Nc3ccccc3F)ccc2c1=O,-3.6,x,1.2,28.4
C[C@H]1CN([C@@H](C)CO)C(=O)Cc2cc(NS(=O)(=O)c3ccc(F)cc3)ccc2O[C@H]1CN(C)Cc1ccc(C(=O)Nc2ccccc2N)cc1,21.7,x,-0.9,140.0*
Cc1ccc(S(=O)(=O)Nc2cccc3c2O[C@H](CN(C)Cc2ccc(C(=O)Nc4ccccc4N)cc2)[C@H](C)CN([C@H](C)CO)C3=O)cc1,31.4,x,-0.6,128.6*
Cc1cc(C)c2nc(-c3ccccn3)cc(C(=O)NCc3ccc(S(N)(=O)=O)cc3)c2c1,27.8,x,x,112.5*
c1coc(-c2nnc(C3CCCCC3)o2)c1,-13.6,-21.7,0.7,-17.7
CC(=O)N1CCc2nc(SCC(=O)Nc3cccc(C#N)c3)c(C#N)c(C(F)(F)F)c2C1,28.7,x,-0.9,-7.7
C[C@H]1CN([C@@H](C)CO)C(=O)c2cc(NC(=O)Nc3ccc(C(F)(F)F)cc3)ccc2O[C@@H]1CN(C)C(=O)Nc1ccc(C(F)(F)F)cc1,18.5,9.6,-2.9,122.1*
C[C@H]1CN([C@@H](C)CO)C(=O)c2cc(NC(=O)Nc3ccc(F)cc3)ccc2O[C@@H]1CN(C)C(=O)Nc1ccc(C(F)(F)F)cc1,14.1,-32.4,-0.4,29.0
C[C@H]1CN([C@@H](C)CO)C(=O)c2cc(NC(=O)Nc3ccccc3)ccc2O[C@H]1CN(C)Cc1ccc2c(c1)OCO2,-11.1,x,5.8,92.0*
Cc1ccccc1NC(=O)CCC(=O)OC1CCC(C(C)(C)C)CC1 (centres undefined),-11.5,29.1,-0.4,92.8*
Cc1ccccc1OCC(=O)Nc1cccc(-c2nnc(-c3ccco3)o2)c1,-26.1,x,-0.8,66.8
N#Cc1cc2c(nc1SCCS(=O)(=O)c1nc3ccccc3s1)CCCC2,-12.1,x,-8.6,111.8*
CC(C)NC(=O)Nc1ccc2c(c1)CC(=O)N([C@@H](C)CO)C[C@@H](C)[C@@H](CN(C)Cc1ccc(C(=O)Nc3ccccc3N)cc1)O2,1.7,x,-3.8,107.3*
COc1ccc([N+](=O)[O-])cc1NC(=O)CN(C)S(=O)(=O)c1ccc(C)cc1,-4.9,x,x,9.3
Cc1cc(C(=O)Nc2cccc3c2O[C@@H](CN(C)Cc2ccc(Oc4ccccc4)cc2)[C@H](C)CN([C@@H](C)CO)C3=O)n(C)n1,53.2,-35.2,-8.2,101.8*
CC1Oc2ccccc2OC1(O)c1ccc(Br)cc1 (centres undefined),17.5,16.9,-0.5,106.4*
SMILES,MITF inhib,Hedgehog inh,PD-1 reversal,NOMO-1 viab
C[C@H]1CN([C@@H](C)CO)C(=O)Cc2cc(NC(=O)Nc3ccccc3)ccc2O[C@H]1CN(C)Cc1ccccc1,-13.7,25.7,x,65.1
Clc1ccc(Nc2ccc(-c3ccccc3)nn2)cc1,-64.8,x,0.1,32.4
CC(C)NC(=O)Nc1ccc2c(c1)C(=O)N([C@H](C)CO)C[C@H](C)[C@H](CN(C)Cc1ccc3c(c1)OCO3)O2,-1.5,x,x,93.3*
Cc1ccc(N(C(C)C(=O)Nc2cc(Cl)cc(Cl)c2)S(C)(=O)=O)cc1C (centres undefined),10.0,x,-5.2,39.9
Nc1nonc1-c1ccccc1,-3.1,-9.0,0.1,14.7
Cc1ccc2c(CC(=O)NCc3ccco3)coc2c1C,10.0,x,-2.0,114.9*
